# Source: PubChem (National Center for Advancing Translational Sciences (NCATS))
# Pf growth 48h = inhibits P. falciparum growth in the first generation, 48 h. P. falciparum luciferase growth in erythrocytes, 48 h. Potency, µM (doses to about 28.7 µM), for inactives: at the top dose activity change, negative = inhibition, usual class: inhibitors. 310,000 compounds, 5.9% hits; also: potency is read from the fitted curve at half-maximal effect; % is scaled to controls: 0 for no effect and ±100 for the full control effect
#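 First compound was added to culture medium, then infected red cells at 0.1% parasitemia and 2% hematocrit (final). After incubation at 37 C under 5% CO2, luciferase detection reagent was dispensed and light output recorded.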
# CHX counter = affects cycloheximide protein synthesis inhibition readout, counter-screen. cell reporter, cycloheximide protein synthesis inhibition counterscreen. max response, %. 300,000 compounds, 12% hits. AID 2314; in the data active = max response mostly above about 13%, no sharp cut-off; inactive = mostly below about 14%; also: read at 38.3 µM for the half of the compounds with a filed dose; 0% is about no effect
# Shiga inhibitor = blocks Shiga toxin action in Vero cells; AID 2315; Vero cells, Shiga toxin protein synthesis inhibition reporter; 290,000 compounds, 9.2% hits; inhibition, % at 38.7 µM; in the data active = inhibition mostly above about 28%, no sharp cut-off; inactive = mostly below about 43%; also: 0% is about no effect
# HCV inhibitor = blocks hepatitis C virus; 340,000 compounds, 3.4% hits; Huh7.5.1 HCVcc-Cre infection, luciferase reporter, 44 h; Potency, µM (series often up to 41.8 µM), for the others: at the highest dose activity change, negative = inhibition, most hits filed as inhibitors; also: potency is read from the fitted curve at half-maximal effect; % is scaled to controls: 0 for no effect and ±100 for the full control effect
#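 Infectious HCV cell culture screen: compound-treated cells (1,000/well, pre-plated 4 h) are infected with HCVcc-Cre at roughly 0.5 moi and grown 44 h. Infection is quantified by luciferase signal after 15 min substrate incubation at room temperature.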
# HCMV antiviral = blocks human cytomegalovirus replication; HFF cells, HCMV-luciferase reporter, 72 h; hits give low values; activity change, negative = inhibition, % at 57.5 µM; 410,000 compounds, 4.5% hits; in the data active = activity change below about -60%; inconclusive = no clear call, values can overlap the other calls; inactive = above about -39%; also: % is scaled to controls: 0 for no effect and ±100 for the full control effect
#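 HFF cells seeded 16 h at 37C, treated with compounds, infected with luciferase-reporter HCMV at MOI 1 PFU/cell; luciferase read at 72 h post infection, normalized to buffer-only and Salinomycin controls.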
# Pf growth 96h = inhibits malaria parasite growth, 96 h | AID 504834 | Potency, µM (highest dose often 28.7 µM), for the others: at the highest dose activity change, negative = inhibition, actives largely listed as inhibitors | P. falciparum luciferase reporter growth, 96 h | 320,000 compounds, 6.9% hits; also: potency is read from the fitted curve at half-maximal effect; % is scaled to controls: 0 for no effect and ±100 for the full control effect
#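 P. falciparum expressing integrated firefly luciferase, in erythrocytes at 2% hematocrit, 0.05% parasitemia, incubated with compounds 96 h at 37 C, 5% CO2. Growth inhibition read as loss of luminescence; two-generation exposure targets delayed-death apicoplast inhibitors.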
# Active calls of the source: *; i = inactive; ? = inconclusive; / = no result given; ! = not active in a repeat; [ ] = another dose, or the depositor's remark. This is a sample that favours compounds with a hit; in the whole collection about 21% have one here. Unless noted, calls follow the shape of the dose curve; as a rule, active = well fitted inhibition curve with a large enough effect; inconclusive = small, poorly fitted or top-dose-only effect, or another doubt; inactive = no such curve, though single readings can be large or run the other way.
SMILES,Pf growth 48h,CHX counter,Shiga inhibitor,HCV inhibitor,HCMV antiviral,Pf growth 96h
COc1ccc(S(=O)(=O)N(CCc2ccccc2)CC(=O)NCc2ccccc2)cc1OC,/,/,/,/,-9,/
CCNc1nc(SCC(=O)Nc2ccc(Cl)c(Cl)c2)nc(N(C)C)n1,?,14,-6,?,59,42%
Cc1ccccc1C(=O)n1nc(-c2ccco2)nc1NCc1cccs1,/,/,/,/,25,/
COc1ccc(NC(=O)c2noc(C(C)C)c2[N+](=O)[O-])cc1,?,37*,50*,?,?,19%
O=C1CCCC(=O)N1c1ccc(O)cc1,34%,-2,-12,-18%,-40,12µM*
Cc1ccc(-c2nnc(SCC(=O)Nc3ccc4c(c3)OCCO4)n2N)cc1,8%,-1,-8,-25%,-37,10µM*
Cc1ccc(C)c(NC(=S)N2CCC(C(=O)c3ccc(F)cc3)CC2)c1,/,/,/,/,57,/
NS(=O)(=O)c1ccc(NC(=O)Nc2cccc3ccccc23)cc1,15%,12,-30,15%,4,12%
COc1cc(OC)c(N(C)S(=O)(=O)c2cccc(C(=O)OCC(=O)NCc3ccco3)c2)cc1Cl,?,21*,-12,9%,-28,?
CCC(C)Nc1nc(N)c([N+](=O)[O-])c(Nc2ccccc2OC)n1 (configuration not stated),12µM*,-2,-5,13µM*,?,10µM*
O=[N+]([O-])c1ccc(C2CC(c3ccccc3)=Nc3ccccc3S2)cc1 (configuration not stated),?,57*,67*,-17%,82,3%
C/C(=N\NC(=O)Cn1nc(C)c([N+](=O)[O-])c1C)c1ccco1,12%,-1,-4,-5%,2,6%
Cc1c(N(C)S(=O)(=O)c2cc(C(=O)N3CCCC3)ccc2Cl)c(=O)n(-c2ccccc2)n1C,13µM*,3,-3,5%,-2,4.7µM*
O=C(COc1ccc(S(=O)(=O)N2CCOCC2)cc1)NC1CC1,-13%,-5,-7,18%,19,?
COC(=O)c1ccc(COC(=O)c2ccccc2OC)cc1,41%,67*,97*,8%,-14,-13%
O=C(Nc1ccc(S(=O)(=O)Nc2ncccn2)cc1)C(F)(F)F,-13%,-2,-14,-8%,-4,96%
Cc1ccsc1CN(C)C(=O)CCc1nnc(COc2ccccc2)o1,13%,35*,56*,1%,157,17%
Cc1nn(C)c(C)c1S(=O)(=O)N1CCC(C(=O)Nc2ccc3c(c2)OCCO3)CC1,/,30,81*,-1%,-7,?
Clc1ccc(-c2nnc(-c3cccc4ccccc34)o2)cc1Cl,35%,1,10,15%,?,76%
CCS(=O)(=O)NCCNc1ccc([N+](=O)[O-])cc1,-2%,0,-18,1%,-15,12µM*
CCC(=O)c1ccc(OCC(=O)Nc2cc(S(=O)(=O)N3CCCCC3)ccc2N2CCN(CC)CC2)cc1,?,/,/,?,-12,9.3µM*
C/C1=C2N=C(/C=C3N=C(/C(C)=C4\[N-]C(C)(C5N=C1C(C)(CCC(=O)NCC(C)OP(=O)([O-])O[C@H]1C(O)C(n6cnc7cc(C)c(C)cc76)O[C@@H]1CO)C5CC(N)=O)C(C)(CC(N)=O)C4CCC(N)=O)C(C)(CC(N)=O)C\3CCC(N)=O)C(C)(C)C/2CCC(N)=O.[CH2-]C1OC(n2cnc3c(N)ncnc32)C(O)C1O.[Co] (some centres not stated),8.5µM*,/,/,/,/,6.7µM*
CCOC(=O)c1sc(=NC(=O)COc2ccccc2)n(C)c1C,32%,23,26,-1%,-20,28%
CCOc1ccc(C(NC(=O)c2ccco2)c2ccc(OC)c(OC)c2)cc1 (configuration not stated),-8%,-1,-9,4%,56,/
CN(C)c1nc(Nc2ccc(Cl)cc2)nc(OCC#N)n1,-19%,-2,-16,?,31,?
SMILES,Pf growth 48h,CHX counter,Shiga inhibitor,HCV inhibitor,HCMV antiviral,Pf growth 96h
Cn1c(=O)c2nc(Cl)c(-c3ccccc3)nc2n(C)c1=O,4.1µM*,0,-6,11%,?,?
Cc1c(C(=O)NN2CCOCC2)nn(-c2ccc(Cl)cc2Cl)c1-c1ccc(I)cc1,/,-1,-11,/,/,/
CC1=C(C(=O)N2CCCCC2)C(c2cccc(Cl)c2)n2c(nc3ccccc32)N1 (configuration not stated),/,/,/,/,-14,/
Cc1cc(=O)oc(C)c1C(=O)N1CCN(c2ccc(F)cc2)CC1,2%,-3,-22,8%,-13,/
COc1ccc(OC(C)C(=O)N(C)Cc2nc(-c3ccc(C)cc3)no2)cc1 (configuration not stated),2%,7,-7,14µM*,-32,?
CSc1ccc(C(=S)N2CCCC2)cc1,5%,16*,25,21%,65,?
CCOc1ccccc1C(=O)Nc1nn[nH]n1,0%,-2,-7,3.2µM*,?,3%
NC(=O)N[C@H]1NC(=O)NC1=O,-6%[12.8 µM],/,/,/,/,21%[12.8 µM]
CS(=O)(=O)Nc1cccc(-c2cc(F)c(S(=O)(=O)N3CCN(S(=O)(=O)c4ccc5c(c4)OCCO5)CC3)cc2F)c1,/,-2,-1,/,/,/
Cc1ccc(/C(N)=N/OC(=O)CCCc2ccccc2)cc1,27%,57*,43*,-2%,5,45%
O=C(CC1(O)C(=O)N(CCc2ccccc2)c2ccc(Br)cc21)c1ccc(F)cc1 (configuration not stated),/,/,/,/,-19,/
O=C(C[n+]1ccc(C(=O)c2ccccc2)cc1)Nc1ccc(C(F)(F)F)cc1,?,10,-9,2µM*,-4,-20%
CCn1c(C(=O)O)c(CC(=O)N(C)c2ccc(OC)cc2OC)c2ccccc21,-5%,-2,-4,22%,-13,12%
CCN(CC)c1ccc2cc(C(N)=O)c(=O)oc2c1,109%,23*,12,-24%,39,10µM*
CCOc1ccc(/C=C/c2nc(C#N)c(NCCc3ccccc3)o2)cc1,/,/,/,/,-3,/
O=C(CNC(=O)c1cccs1)OCc1ccc(Cl)cc1,30%,-3,-3,12%,?,2%
Cc1cc2ncc(-c3ccc(Cl)cc3)cn2n1,i,37*,93*,22%,-17,i
OCCCc1nc2ccccc2[nH]1,?,-5,-20,3%,-36,?
O=C(CCn1cnnn1)Nc1ccc(F)cc1,96%,26*,66*,24%,-103*!,1%
CCOC(=O)C1CCN(C(=O)c2cc3cc(Cl)ccc3[nH]2)CC1,?,23*,49*,-5%,75,?
O=C(NNC(=S)Nc1ccc(F)cc1)C1[C@H]2CCCC[C@@H]12 (some centres not stated),20%,22,20,15%,21,70%
CCN1C(=O)c2ccccc2S(=O)(=O)c2ccc(C(=O)NCCOC)cc21,-25%,-1,2,39%,-32,1%
COc1cccc(NC(=O)C2CCN(c3nc4ccccc4nc3C(F)(F)F)CC2)c1,/,/,/,/,-16,/
CCN(CC)C(=O)C1=C(C)Nc2nc3ccccc3n2C1c1ccc(Br)cc1 (configuration not stated),/,/,/,/,-4,/
COc1ccc(N2CCN(c3ncnc4c3[nH]c3ccccc34)CC2)cc1,?,-1,-16,5.6µM*,-92*,?
O=C(NC1CC1)c1sc2cc([N+](=O)[O-])ccc2c1Cl,46%,27*,18,-5%,69,140%
CC(C)c1cccc(-c2csc(C(C)(O)c3ccncc3)n2)c1 (configuration not stated),/,/,/,/,-77*,/
Cc1ccc(CSc2nc3ccncc3n2CC(=O)Nc2cc(C)cc(C)c2)cc1,140%,8,14,12%[8.37 µM],2,?
Cc1cccc(NC(=O)c2cnccn2)c1,30%,17*,/,-6%,8,-27%
